Compound activity from PubChem.
The full list was thinned out, with hits kept by preference.
SARS PLP yeast: blocks SARS-CoV papain-like protease in a yeast assay. AID 485353. S. cerevisiae expressing SARS-CoV PLpro, growth rescue. Potency, µM (titrated, usually from 32.9 µM), for the others: at the top dose activity, positive = growth rescue, most hits filed as activators. 330,000 compounds, 0.19% hits; calls by dose curve; note: potency is the fitted concentration of half-maximal effect; 0% is about no effect; nearly all actives have a fitted effect of over 55% in size
AmpC inh detg: blocks E. coli AmpC beta-lactamase in detergent assay; P00811; AmpC hydrolysis of nitrocefin, absorbance 480 nm, 0.01% Triton; Potency, µM (top dose mostly 114 µM), inactives show top-dose activity change, negative = inhibition, hits mostly inhibitors; 370,000 compounds, 0.041% hits;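 note: potency is the fitted concentration of half-maximal effect; 0% = no-compound wells and -100% = no-enzyme wells; nearly all actives have a fitted effect of over 25% in size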
Target sequence (P00811 whole entry, looked up): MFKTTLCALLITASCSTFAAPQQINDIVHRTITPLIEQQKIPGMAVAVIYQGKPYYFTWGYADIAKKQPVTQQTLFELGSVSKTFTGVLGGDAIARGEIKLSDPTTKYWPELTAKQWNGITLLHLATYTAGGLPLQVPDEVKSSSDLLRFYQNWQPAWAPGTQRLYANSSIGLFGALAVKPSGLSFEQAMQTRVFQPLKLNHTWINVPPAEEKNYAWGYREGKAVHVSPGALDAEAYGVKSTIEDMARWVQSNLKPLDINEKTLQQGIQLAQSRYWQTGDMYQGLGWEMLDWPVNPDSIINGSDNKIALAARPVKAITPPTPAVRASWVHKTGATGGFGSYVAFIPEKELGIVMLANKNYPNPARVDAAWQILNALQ
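AmpC (5.3 nM in the dispensed reagent) in 20 mM phosphate pH 7.0 with 0.01% (detergent screen) or 0.0001% Triton X-100 was preincubated with compounds for 15 min at room temperature. Nitrocefin was then added from an 800 uM solution, and hydrolysis was followed at 480 nm.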
AMA1-RON2 inh: disrupts binding of P. falciparum AMA1 to RON2 | AlphaScreen AMA1-biotinylated RON2 peptide binding | Potency, µM (highest dose often 58.2 µM), for the others: top-dose activity change, negative = inhibition, usual class: inhibitors | 360,000 compounds, 0.2% hits | AID 720542;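 note: potency is the fitted concentration of half-maximal effect; 0% = vehicle wells and -100% = peptide control; nearly all actives have a fitted effect of over 45% in size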
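AMA1 (3D7) with his tag at 25 nM final met compounds first, then biotinylated RON2 peptide at 25 nM; detection used donor plus acceptor beads, 10 µg/mL apiece, read by AlphaScreen after 30 min at room temperature.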
CHX counter: counter-screen for Shiga toxin inhibitors: cycloheximide protein synthesis inhibition; cell reporter, cycloheximide protein synthesis inhibition counterscreen; max response, %; 300,000 compounds, 12% hits; in the data active = max response mostly above about 13%, no sharp cut-off; inactive = mostly below about 14%; note: read at 38.3 µM for the half of the compounds with a filed dose; 0% is about no effect
Shiga toxin inh: blocks Shiga toxin action in Vero cells; Vero cells, Shiga toxin protein synthesis inhibition reporter; inhibition, % at 38.7 µM; 290,000 compounds, 9.2% hits; in the data active = inhibition mostly above about 28%, no sharp cut-off; inactive = mostly below about 43%; note: 0% is about no effect
AmpC no deterg: blocks E. coli AmpC beta-lactamase in detergent-free assay | P00811 | AmpC nitrocefin hydrolysis, absorbance 480 nm, 0.0001% Triton | Potency, µM (top dose mostly 57.1 µM), for inactives: top-dose activity change, negative = inhibition, usual class: inhibitors | 330,000 compounds, 0.52% hits | AID 485341;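 note: potency is the fitted concentration of half-maximal effect; plate controls were no compound for no effect and no enzyme for full effect; nearly all actives have a fitted effect of over 20% in size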
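AmpC (5.3 nM in the dispensed reagent) in 20 mM phosphate pH 7.0 with 0.01% (detergent screen) or 0.0001% Triton X-100 was preincubated with compounds for 15 min at room temperature. Nitrocefin was then added from an 800 uM solution, and hydrolysis was followed at 480 nm.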
* marks the source's active call; other numbers are inactive results; ? = inconclusive; . = no result shown; + = active, no number; [ ] = dose if it differs, or a comment. Unless noted, calls come from the whole dose curve; as a rule, active = well fitted curve in the direction sought with a large enough effect; inconclusive = small, poorly fitted or top-dose-only effect, or another doubt; inactive = no such curve, though single readings can be large; an effect the other way counts as inactive or inconclusive.

SMILES	SARS PLP yeast	AmpC inh detg	AMA1-RON2 inh	CHX counter	Shiga toxin inh	AmpC no deterg
CC(C)(C=O)C1=CC(=O)c2ccccc2C1=O	-114%	?	-16%	28*	25*	-18%
CCN1C(=O)c2ccccc2S(=O)(=O)c2ccc(C(=O)NC(C)C)cc21	-1%	1%	-7%	-2	-7	-14%
Cc1ccc(/C=N/n2cc(-c3ccccc3)[nH]c2=S)s1	29%	-9%	79%	39*	108*	-37%
Cc1cc(-c2cn3ccccc3n2)c(C)n1-c1ccccc1	-7%	-3%	-2%	48*	64*	7%
CC(C)NC(=O)NC(=O)COC(=O)c1cc(S(=O)(=O)N2CCCCC2)ccc1N1CCOCC1	11%	-4%	19%	12*	44*	106%
CC(OC(=O)CSc1ccc(F)cc1)C(=O)NC1(C#N)CCCCC1 (stereo not given)	2%	-3%	-1%	7.3*	18	-4%
Cc1nc2ccccc2c(=O)n1NC(=O)/C=C/c1ccc(Br)cc1	-12%	-8%	-4%	-2	-8	-43%
CC1(C)Cc2nc3oc4c(=O)n(CC(=O)Nc5cccc(Cl)c5)cnc4c3cc2CO1	2%	4%	-8%	1	12	-18%
Cc1ccccc1C(=O)NCC(=O)c1ccccc1	.	.	-7%	.	.	.
O=C(c1ccccc1-c1nc(-c2ccccc2)no1)N1CCCC1	11%	0%	10%	22*	56*	11%
Nc1ccc(-c2nc3ccc(-c4nc5ccc(N)cc5[nH]4)cc3[nH]2)cc1	.	.	.	0	-7	.
CC(=O)NC(c1ccc(F)c(F)c1)c1nc(-c2ccc(F)c(Cl)c2)cs1 (stereo not given)	.	.	-9%	.	.	.
O=C(Nc1ccc(N2CCOCC2)cc1)c1cc2c(s1)CCCC2	-2%	4%	-5%	17*	51	15%
CC1(c2ccccc2)CC(c2ccccc2)=Nc2ccccc2N1 (stereo not given)	4%	-6%	-6%	57*	91*	-25%
CCN(CC)S(=O)(=O)c1cc(NC(=O)COC(=O)C2CCC2)ccc1C	-4%	4%	0%	.	.	-15%
O=C/C(=C\Nc1ccccn1)c1nc2cc(Cl)ccc2o1	-66%	7%	77%	47*	63*	-24%
COc1cc(/C=N/NC(=O)c2cc3ccccc3cc2O)ccc1OCCN1CCCCC1	13%	-7%	2%	42*	+	136%
CCCSc1nc(C)c(-c2csc(C(C#N)=C3CCCC3)n2)cc1C#N	0%	-10%	-3%	16	31	-47%
COc1ccc(/C=N\NC(=O)c2ccccc2OC)cc1COc1c(F)c(F)c(F)c(F)c1F	2%	3%	-5%	12*	19	26%
NC(=O)c1cccc(-c2ccnc3c2CC(C(=O)Nc2cccc(Oc4ccccc4)c2)O3)c1 (stereo not given)	.	.	-3%	.	.	.
CN(Cc1nc2ccccc2c(=O)[nH]1)Cc1nc2ccsc2c(=O)[nH]1	0%	-2%	40%	2	-16	-46%
Cn1ncc([N+](=O)[O-])c1C(=O)Nc1ccc(-c2ccccc2)cc1	6%	-12%	5%	13*	.	-2%
Cc1cc(C)nc(N/N=C/c2ccccc2OCc2ccc(Br)cc2)n1	-3%	-12%	12%	29*	79*	18µM*
OCCC1CN(Cc2nc3ccc(F)cc3[nH]2)CCN1C1CCCC1 (stereo not given)	0%	6%	109%	7	-8	-10%
CC1(C(=O)Nc2ccc(Cl)c(Cl)c2)CCN1C(=O)CC1CCCC1 (stereo not given)	.	.	35%	.	.	.
SMILES	SARS PLP yeast	AmpC inh detg	AMA1-RON2 inh	CHX counter	Shiga toxin inh	AmpC no deterg
COc1ccc(CNC(=O)c2[nH]c(C)c(C(C)=O)c2C)cc1	-2%	-11%	-1%	-1	18	-43%
O=C1N(Cc2cccc(Cl)c2)C[C@@H]2C[C@@H](c3cccc4cccnc34)N3CCC[C@@]123	0%	-4%	8%	-1	3	66%
Cc1ccc(C(=O)c2sc3nsc(C)c3c2N)cc1	14%	-1%	7%	86*	155*	-3%
COc1cc(OC)c(C(=O)NCC(c2cccs2)N(C)C)cc1OC (stereo not given)	0%	-6%	.	-2	-2	-12%[11.4 µM]
Cc1ccc(-c2nc(N/N=C/c3ccncc3)c3ccccc3n2)cc1	12%	11%	33%	55*	76*	9%
O=C(NC(=S)Nc1ccccc1Cl)c1ccco1	-6%	-20%	5%	44*	90*	-12%
CCCCNC(=O)C1(C)CCN1C(=O)c1cncc(Br)c1 (stereo not given)	.	.	13%	.	.	.
C/C(=N\NC(=S)NC1CCCCC1)c1cccs1	-4%	6%	44%	28*	58*	-23%[2.29 µM]
CCCCOc1ccc(C(=O)N/C(=C/C=C/c2ccccc2)C(=O)NC)cc1	-15%	-1%	12%	10*	27	135%
O=C(NCc1ccc2c(c1)OCO2)c1ccccc1Cl	.	.	-2%	.	.	.
COC(=O)c1ccc(Nc2ncnc3c2cnn3C)cc1	.	-8%	.	.	.	.
Cc1ccc(CN2CN(S(=O)(=O)c3cccs3)c3nc4ccccc4nc32)cc1	5%	-11%	-4%	91*	81*	-29%
Cc1cc(C(=O)COC(=O)Cc2n[nH]c(=O)c3ccccc23)c(C)n1-c1ccc2c(c1)OCO2	-31%	?	-2%	2	-15	-11%
COc1ccc(Cn2c(-c3ccc(Br)cc3)c[n+]3ccccc23)cc1	-6%	-19%	6%	57*	49*	29%
O=C(NCC(=O)N1CCCC(C(F)(F)F)C1)c1ccco1 (stereo not given)	5%	-1%	12%	.	.	-15%
N#Cc1cc2c(nc1SCC(=O)Nc1nccs1)CCCCC2	?	-10%	65%	49*	94*	?
COc1cc(C(c2c(O)nc(SC)[nH]c2=O)c2c(O)nc(SC)[nH]c2=O)cc(OC)c1OC	0%	?	-2%	-3	.	-13%
COC(=O)C1C2CC3c4[nH]c5cc(OC)ccc5c4CCN3CC2CC(OC(=O)CC(C)=O)C1OC (stereo not given)	.	.	-1%	.	.	.
COC(=O)c1c(-c2ccccc2)csc1NC(=O)c1c(-c2ccccc2)noc1C	-1%	2%	-17%	2	11	-17%
Cc1ccc(-n2nc3c(=O)n(C(C)C(=O)NCc4ccccc4Cl)nc(C)c3c2C)cc1 (stereo not given)	0%	0%	-17%	7	16	-2%
O=C(COC(=O)c1cccs1)c1ccc2c(c1)OCCO2	-28%	-4%	4%	-2	-14	-23%
CCOC(=O)C1CCN(C(=O)c2ccc3snnc3c2)CC1	-10%	1%	-8%	-2	-2	-11%
CCOC(=O)c1ccc(COC(=O)c2nonc2N)cc1	3%	-12%	-12%	22*	3	-17%
S=c1[nH]c(-c2ccccc2)cn1/N=C/c1ccccc1Br	-4%	0%	21%	27*	35	-44%
O=C(CCS(=O)(=O)c1ccc(Br)s1)Nc1cc(C(F)(F)F)cc(C(F)(F)F)c1	.	5%	.	.	.	.
C/C(=N\NC(=S)Nc1ccc(C(C)C)cc1)c1ccc2c(c1)OCO2	0%	-6%	13%	11	35*	-53%
